According to article PMC5540273 (PLoS ONE, 2017):

What was measured:
Conditions in all cases: concentration: 1 μM, replicates: in singlicate; n = 1
[1] = system: EPHA1
[2] = system: EPHA2
[3] = system: EPHA3
[4] = system: EPHA4
[5] = system: EPHA5
[6] = system: EPHA6
[7] = system: EPHA7
[8] = system: EPHA8
[9] = system: EPHB1
[10] = system: EPHB2
[11] = system: EPHB3
[12] = system: EPHB4
[13] = system: EPHB6
[14] = system: ERBB2
[15] = system: ERBB3
[16] = system: ERBB4
[17] = system: T1, ERK1
T1 construct: gene MAPK3

[18] = system: T2, ERK2
T2 construct: gene MAPK1

[19] = system: T3, ERK3
T3 construct: gene MAPK6

[20] = system: T4, ERK4
T4 construct: gene MAPK4
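Note: KINOMEscan kinase panel screen.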

SMILES | %Inh [1] [%] | %Inh [2] [%] | %Inh [3] [%] | %Inh [4] [%] | %Inh [5] [%] | %Inh [6] [%] | %Inh [7] [%] | %Inh [8] [%] | %Inh [9] [%] | %Inh [10] [%] | %Inh [11] [%] | %Inh [12] [%] | %Inh [13] [%] | %Inh [14] [%] | %Inh [15] [%] | %Inh [16] [%] | %Inh [17] [%] | %Inh [18] [%] | %Inh [19] [%] | %Inh [20] [%]
COc1cc(Nc2ccnc3ccc(C(F)(F)F)cc23)cc(OC)c1OC [GW577382] | 61 | 35 | 27 | 14 | 2 | 0 | 10 | 75 | 10 | 26 | 14 | 20 | 49 | 16 | 30 | 23 | 0 | 5 | 0 | 1
Cc1c(Cn2c(C)nn3c(=O)cc(N4CCO[C@H](C)C4)nc23)cccc1C(F)(F)F [GSK2373690] | 4 | 26 | 0 | 3 | 1 | 0 | 22 | 29 | 8 | 0 | 10 | 0 | 0 | 7 | 0 | 32 | 17 | 14 | 10 | 2
COc1cc2ncn(-c3cc(OCCCc4ccccc4)c(C(N)=O)s3)c2cc1OC [GSK205189] | 0 | 0 | 0 | 3 | 1 | 5 | 5 | 17 | 4 | 0 | 0 | 6 | 39 | 12 | 0 | 0 | 5 | 3 | 0 | 0
COc1ccc(Nc2nccc(N3CCC(NS(=O)(=O)c4ccc(NC(C)=O)cc4)C3)n2)cc1 (centres unmarked) [GSK1379729] | 23 | 21 | 0 | 36 | 7 | 31 | 17 | 7 | 19 | 1 | 35 | 25 | 28 | 20 | 18 | 0 | 20 | 10 | 6 | 0
CCc1nc(-c2cccc(C)c2)c(-c2ccncc2)s1 | 0 | 17 | 4 | 6 | 2 | 0 | 0 | 0 | 8 | 2 | 7 | 14 | 0 | 48 | 0 | 5 | 0 | 12 | 0 | 12
O=C(NCc1cccs1)c1cc(C(=O)c2c(Cl)cccc2Cl)c[nH]1 [GW823670] | 0 | 0 | 1 | 4 | 0 | 0 | 0 | 4 | 4 | 0 | 0 | 0 | 0 | 0 | 0 | 20 | 0 | 5 | 0 | 0
O=C(Nc1n[nH]c2cc(-c3ccccc3F)ccc12)C1CC1 [SB-733371] | 22 | 0 | 19 | 0 | 0 | 5 | 0 | 22 | 4 | 0 | 0 | 5 | 0 | 0 | 0 | 18 | 0 | 0 | 0 | 0
COc1ccc(-c2cc3c(C)nc(N)nc3n([C@H]3CC[C@H](OCCO)CC3)c2=O)cn1 | 13 | 0 | 0 | 12 | 11 | 11 | 0 | 0 | 0 | 0 | 16 | 5 | 4 | 13 | 0 | 0 | 0 | 14 | 0 | 16
Nc1ncnc2c1ncn2-c1cccc2ccccc12 [SKF-97184] | 0 | 0 | 0 | 3 | 0 | 0 | 0 | 0 | 0 | 12 | 0 | 0 | 0 | 10 | 26 | 41 | 0 | 0 | 0 | 0
COc1cc2nccc(Nc3ccc(OCc4ccc(NC(C)=O)cc4)cc3)c2cc1OC.Cl [GW440135] | 19 | 16 | 0 | 13 | 0 | 16 | 5 | 5 | 6 | 0 | 32 | 19 | 19 | 31 | 40 | 9 | 0 | 0 | 5 | 0
